Source: PubChem (National Center for Advancing Translational Sciences (NCATS))
Only some compounds are listed: those with a hit (about 15% of all), similar ones and a draw of the others.
HCMV antiviral – blocks human cytomegalovirus replication | HFF cells, HCMV-luciferase reporter, 72 h; active compounds read low | activity change, negative = inhibition, % at 57.5 µM | 4.5% of 410,000 active | AID 1259415; in the data active means activity change below about -60%; inconclusive means no clear call, values can overlap the other calls; inactive means above about -39%; further: on the % scale 0 is the no-effect control and ±100 the full control effect
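Two compound doses tested in HFFs infected with HCMV-luciferase, MOI 1 PFU/cell, 72 h at 37C. Lysate luminescence read with OneGlo; data normalized against buffer-only and 10uM Salinomycin inhibitor controls.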
HCV inhibitor – HCV inhibition; Huh7.5.1 HCVcc-Cre infection, luciferase reporter, 44 h; 3.4% of 340,000 active; AID 651820; Potency, µM (series often up to 41.8 µM), without a hit: top-dose activity change, negative = inhibition, usual class: inhibitors; further: potency means the concentration at half of the fitted maximal effect; on the % scale 0 is the no-effect control and ±100 the full control effect
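After 44 h co-culture of compound, cells and HCVcc-Cre (~0.5 moi), substrate is added for 15 min at room temperature and luciferase measured over 15 sec. Cells were seeded at 1,000/well and pre-cultured 4 h.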
Pf growth 48h – P. falciparum growth inhibition at 48 hours (one generation); P. falciparum luciferase growth in erythrocytes, 48 h; Potency, µM (doses to about 28.7 µM), inactives show top-dose activity change, negative = inhibition, hits mostly inhibitors; 5.9% of 310,000 active; AID 504832; further: potency means the concentration at half of the fitted maximal effect; on the % scale 0 is the no-effect control and ±100 the full control effect
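Growth was read as firefly luciferase luminescence after a 48 h, 37 C, 5% CO2 exposure of compounds to reporter-bearing P. falciparum cultures (0.1% parasitemia, 2% hematocrit final) in Albumax-supplemented RPMI 1640.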
Sm TGR inh – S. mansoni TGR enzyme inhibition; 3% of 360,000 active; AID 485364; Potency, µM (titrated, usually from 114 µM), without a hit: at the top dose activity change, negative = inhibition, most hits filed as inhibitors; purified TGR, DTNB reduction, TNB absorbance 405 nm; further: potency means the concentration at half of the fitted maximal effect; on the % scale 0 is the no-effect control and ±100 the full control effect; nearly all actives have a fitted effect of over 60% in size
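Kinetic colorimetric format: TGR-catalysed, NADPH-driven DTNB reduction monitored via TNB absorbance. Enzyme dispensed at 20 nM; compound exposure 15 min at room temperature before reaction start.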
SARS PLpro yeast – SARS-CoV PLP inhibition in yeast; S. cerevisiae expressing SARS-CoV PLpro, growth rescue; Potency, µM (highest dose often 32.9 µM), without a hit: at the highest dose activity, positive = growth rescue, most hits filed as activators; 0.19% of 330,000 active; AID 485353; calls by dose curve; further: potency means the concentration at half of the fitted maximal effect; 0% is about no effect; nearly all actives have a fitted effect of over 55% in size
Pf growth 96h – P. falciparum growth inhibition at 96 hour, primary screen for plastid delayed-death inhibitors. Potency, µM (highest dose often 28.7 µM), inactives show top-dose activity change, negative = inhibition, most hits filed as inhibitors. P. falciparum luciferase reporter growth, 96 h. 6.9% of 320,000 active; further: potency means the concentration at half of the fitted maximal effect; on the % scale 0 is the no-effect control and ±100 the full control effect
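P. falciparum expressing integrated firefly luciferase grown in erythrocytes (2% hematocrit, 0.05% parasitemia final) with compounds for 96 hours at 37 C, 5% CO2. Growth inhibition read as loss of luminescence after adding luciferase detection reagent.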
* marks the source's active call; other numbers are inactive results; ? = inconclusive; . = no result shown; [ ] = remark or other dose. Unless noted, the call rests on the fitted dose curve; in most records, active means well fitted curve in the direction sought with a large enough effect; inconclusive means small, poorly fitted or top-dose-only effect, or another doubt; inactive means no such curve, though single readings can be large; an effect the other way counts as inactive or inconclusive.

SMILES | HCMV antiviral | HCV inhibitor | Pf growth 48h | Sm TGR inh | SARS PLpro yeast | Pf growth 96h
COc1ccccc1N(Cc1ccccc1)S(=O)(=O)c1cccc(C(=O)N2CCCCC2)c1 | -19 | -1% | . | . | -5% | .
CC1(C)CC(=O)C(C(C2=C(O)CC(C)(C)CC2=O)c2ccc(Br)s2)C(=O)C1 (stereo unspecified) | -7 | 4% | ? | 10µM* | -17% | ?
O=C(NCC(c1ccco1)N1CCCC1)c1cn(Cc2ccccc2)nc1-c1ccccc1 (stereo unspecified) | -20 | -3% | ? | -17% | 3% | 9.3µM*
Cc1c(C(=O)Nc2ccc(Cl)cc2)c2ccccn2c1C(=O)c1ccccc1 | 32 | -11% | ? | ? | 13% | ?
O=C(CCCn1c(=O)c2cccn2c2cccnc21)Nc1ccccc1C(F)(F)F | ? | . | . | -2% | . | .
CCOC(=O)c1cnc2cc(C(F)(F)F)ccc2c1Nc1ccc(F)cc1F | 7 | . | . | -2% | . | .
COC(=O)[C@@H]1C[C@H]2CC[C@H](O)C[C@H]2N1Cc1ccccc1OC(=O)c1cccs1 | 2 | 1%[8.37 µM] | 9.3µM* | ? | 1% | ?
C[C@H](NC(=O)c1ncn(Cc2ccccc2)c1C(=O)N[C@@H](C)c1ccccc1)c1ccccc1 | 30 | ? | ? | 0% | -9% | 8.3µM*
CN(C)c1oc(-c2ccccc2Cl)nc1P(=O)(c1ccccc1)c1ccccc1 | 32 | ? | . | 6% | -1% | 12µM*
COc1ccc(CNC(=O)[C@H](C)N2C(=O)N3CCc4c([nH]c5ccc(OC)cc45)[C@@]3(C)C2=O)cc1 | -40 | ? | ? | -15% | -3% | ?
O=C(Nc1ccc(Br)cc1)c1cccc(C(=O)Nc2ccc(Br)cc2)c1 | -1 | . | . | -5% | . | .
CCCNc1nc(Nc2ccc(C)c(Cl)c2)c2cnn(C)c2n1 | 10 | ? | ? | -18% | -1% | 0%
CCN(c1ccccc1)S(=O)(=O)c1ccc(C(=O)Nc2ncccc2O)cc1 | -32 | -10% | ? | 8% | 4% | 5.9µM*
O=c1c2ccccc2nc(-c2ccccc2)n1-c1cccc(O)c1 | -26 | -6% | -4% | -1% | -1% | 19%
O=C(CCCn1c(=O)[nH]c2ccsc2c1=O)N1CCN(c2cccc(C(F)(F)F)c2)CC1 | -105* | . | . | 3% | . | .
COc1ccc(C(C)NCCC(c2ccc(OC(C)C)cc2)c2ccccc2OC)cc1 (stereo unspecified) | -97* | 10µM* | ? | 7% | -2% | ?
O=C(/C=C/c1ccco1)Nc1nc(-c2ccccn2)cs1 | 45 | -16% | ? | 13µM* | ? | ?
CC(=O)Nc1cc2nn(-c3ccccc3)nc2cc1Cl | 140 | 2% | 280% | -11% | -2% | 58%
CCN(c1ccccc1)S(=O)(=O)c1ccc(Cl)c(NC(=O)CSc2ncn[nH]2)c1 | -101* | ? | -22% | 7% | -15% | -23%
O=C(COc1ccc(C(=O)c2ccccc2)cc1)NC1CCCCC1 | -84* | 22% | 9% | 0% | -4% | 44%
COc1nnc(OC)c2ccccc12 | ? | ? | -6% | 6% | 1% | 0.47µM*
O=C(Nc1ccc(C(=O)O)cc1)Nc1cccc2ccccc12 | ? | 17% | 0% | 2% | 9% | -8%
CN(Cc1ccccc1)C(=O)c1ccc(CSc2nc3cccnc3n2Cc2ccccc2)cc1 | -71* | . | . | 4% | . | .
CC(=O)c1ccc(NC(=O)c2nn(C)c3c2COc2ccccc2-3)cc1 | -27 | . | . | -2% | . | .
CN(C)S(=O)(=O)Nc1ccc(-c2cn3ccsc3n2)cc1 | -36 | . | . | 0% | . | .
SMILES | HCMV antiviral | HCV inhibitor | Pf growth 48h | Sm TGR inh | SARS PLpro yeast | Pf growth 96h
CC1=C(C(=O)N2CCOCC2)CC(CC(=O)NCCc2ccccn2)C(=O)N1Cc1ccccc1 (stereo unspecified) | 11 | . | . | . | . | .
O=C1COc2ccc(C(=O)COC(=O)/C=C/c3ccco3)cc2N1 | . | -8% | ? | 13µM* | 0% | ?
Cc1nc(Nc2ccc(Cl)cc2)c2nnn(Cc3ccccc3)c2n1 | -17 | 32µM* | ? | -23% | -1% | -15%
O=C(O)C(C1CCCCC1)C1(O)CCCC1 (stereo unspecified) | 22 | 0% | . | . | . | .
CCN(CC)C(=O)CSc1nc(-c2cccs2)cc(-c2cccs2)c1C#N | ? | 2.5µM* | 8.3µM* | ? | 7% | ?
Cc1noc(C)c1COc1ccccc1C(=O)N1CCN(S(=O)(=O)c2cccc([N+](=O)[O-])c2)CC1 | ? | 3% | ? | -2% | 7% | ?
CCOc1ccc(C(C(=O)Nc2ccc(F)cc2)N(C(=O)Cn2nnc3ccccc32)C2CC2)cc1 (stereo unspecified) | 0 | -10% | ? | 12% | 6% | 4.7µM*
Nc1ccc(Nc2nc(-c3cc4ccccc4oc3=O)cs2)cc1 | -61* | -7% | 71% | 1%[57.1 µM] | -1% | ?
CC(C)(C)/C(O)=C/c1nc2cc(Cl)ccc2oc1=O | -13 | -4% | 9.3µM* | ? | -3% | 5.9µM*
O=C(Nc1ccc(-c2ccccc2)cc1)c1ccccc1 | -13 | -12% | 31% | 2% | -4% | ?
CCOC(=O)c1c(C)n(CCOc2ccccc2)c2ccc(O)cc12 | -29 | 11% | -12% | 8% | 0% | ?
CCC1CCCCN1S(=O)(=O)c1ccc2c(c1)CCN2C(=O)C1CCC1 (stereo unspecified) | -28 | ? | 9.3µM* | -1% | -5% | .
c1ccc(C(c2nnnn2C2CCCCC2)N2CCc3ccccc3C2)nc1 (stereo unspecified) | . | -27% | -7% | -7% | 1% | ?
CN1C(=O)/C(=C/c2ccc(C(F)(F)F)cc2)Sc2ccc(C(=O)N3CCN(c4ccccn4)CC3)cc21 | ? | 14µM* | ? | -10% | -7% | 40%
Oc1ccc(C2N=C(c3ccccc3)NC(c3ccccc3)=N2)cc1 | 27 | 7% | -13% | 0% | -2% | 12µM*
